# Reference: PubChem BioAssay (EPA / NIEHS)
# Activity calls are given as the source filed them. How the source made its calls: active means hit-call score of the fitted dose curve at least 0.9, where 1 is the maximum; inactive means score below 0.9.
# Read-out: Caspase-3 (Homo sapiens) (UniProt P42574)
# Test: LTEA_HepaRG_CASP3: Life Technologies and Expression Analysis (LTEA) Assay for cysteine-aspartic acid protease (CASP3) using HepaRG (AID 2283477)
# Conditions: mRNA level, 48 h; actives raise or lower the signal
# Description: LTEA_HepaRG is a cell based, multiplexed-readout assay that uses HepaRG, a human liver cell line, with measurements taken at 48 hours after chemical dosing on a 96-well plate.LTEA_HepaRG_CASP3 is one of 102 assay component(s) measured in the LTEA HepaRG cell culture assay. It is a marker of Cell proliferation, survival, death.Data from the assay component LTEA_HepaRG_CASP3 was analyzed into 1 endpoint. This assay endpoint, LTEA_HepaRG_CASP3, was analyzed with bidirectional fitting relative to DMSO as the negative control and baseline of activity. Using a type of inducible reporter, measures of mRNA induction for gain or loss-of-signal activity can be used to understand regulation of transcription factor activity. To generalize the intended target to other relatable targets, this assay endpoint is annotated to the protease intended target family, where the subfamily is cysteine protease.
# A total of 1060 chemcials from the ToxCast library were tested in eight-point concentration-response experiments. Cell culture and cytotoxicity assays were conducted at Thermo Fisher Scientific's Custom Services facility (Madison, WI). A single lot of human HepaRG cells (Thermo Fisher Scientific, Frederick, MD) was used for the cell culture experiments. 96-well format collagen type I coated plates of human HepaRG cells were prepared using established methods. Briefly, cryopreserved HepaRG cells were thawed, plated at a density of approximately 100,000 cells/well in HepaRG Thaw, Plate, and General Purpose media (HPRG770, Thermo Fisher Scientific), and incubated for 48 hours. 0.5% DMSO was selected as vehicle control to balance the requisite need of DMSO in HepaRG cultures to maintain differentiation (for example, baseline metabolism, proportions of hepatocytes vs. cholangiocytes), while enabling further hepatic receptor pathway activation (for example, PXR and CAR) in response to chemical exposure. 48 hours after plating, the culture medium was replaced with HepaRG Serum-Free Incudtion Media. Cells were exposed to each test chemical in duplicate and maintained in CO2 incubators for another 48 hours. Chemical plates were thawed to room temperature and 200x concentrations of treatment groups were prepared. 8-point conentration-reponse curves were made with the highest exposure at 100 uM, followed by half-log dilutions, all in 0.5% DMSO. Each test plate contained variouse controls, induction positive controls (1mM phenobarbital), cytotoxicity positive controls ([…] aflatoxin B1), vehicle controls (0.5% DMSO), and total lysis controls (0.5% DMSO). Cell morphology images were taken using an Essen IncuCyte FLR automated microscope, with six 96-well plates imaged in about 24 minutes. Images were captured and exported and JPEG files. Spent culture media was transfered to black-well plates for the LDH assay, and remaining media was sorted at -80 C for later use. Cells were treated with RLT buffer and frozen until shipped for gene expression analysis. Total RNA was isolated from the cell suspension in 75 uL of Buffer RLT (Qiagen, Germantown, MD 20874) by Quintiles/Expression Analysis (Durham, NC) using a custom isolation procedure. Total RNA from each plate well was transferred to a preamplification plate. Fluidigm's 96.96 Dynamic ArrayTM (Fluidigm, Amsterdam, the Netherlands) technology was used for gene expression analyses by quantitative reverse transcription polymerase chain reaction (qRT-PCR, performed by Quintiles/Expression Analysis, Durham, NC)89. Standard TaqManTM Assays (Applied Biosystems/ThermoFisher Scientific, Foster City, CA) were used to assess the expression of 93 genes selected based on their selectivity and sensitivity to important hepatic receptors known to be modulated by environmental chemicals; importance in human hepatocyte functionality; and hepatotoxicity. […]
# Chain of Caspase-3 (Homo sapiens) (P42574 whole entry, looked up): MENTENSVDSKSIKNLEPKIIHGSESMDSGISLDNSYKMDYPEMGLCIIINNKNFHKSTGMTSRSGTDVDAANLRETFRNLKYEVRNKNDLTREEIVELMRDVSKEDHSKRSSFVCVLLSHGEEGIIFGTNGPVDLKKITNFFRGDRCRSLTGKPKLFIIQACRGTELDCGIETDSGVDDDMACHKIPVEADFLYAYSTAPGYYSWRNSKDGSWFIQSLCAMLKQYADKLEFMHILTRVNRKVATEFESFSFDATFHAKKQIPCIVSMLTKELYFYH
row,Structure (SMILES),outcome
1,N#CSCSC#N,inactive
2,CCCOc1nn(C(=O)NS(=O)(=O)c2ccccc2C(=O)OC)c(=O)n1C,inactive
3,C#CCC1=C(C)C(OC(=O)C2C(C=C(C)C)C2(C)C)CC1=O (stereo not given),inactive
4,CC(Oc1cccc(Cl)c1)C(=O)O (stereo not given),inactive
5,O=C(O)c1cc(Oc2ccc(C(F)(F)F)cc2Cl)ccc1[N+](=O)[O-],inactive
6,CC(C)=CC1C(C(=O)OCN2C(=O)C3=C(CCCC3)C2=O)C1(C)C (stereo not given),inactive
7,CCOC(=O)COc1cc(-c2nn(C)c(OC(F)F)c2Cl)c(F)cc1Cl,inactive
8,COc1cccc(C(=O)NN(C(=O)c2cc(C)cc(C)c2)C(C)(C)C)c1C,inactive
9,COc1ccc(C(=CC(=O)N2CCOCC2)c2ccc(Cl)cc2)cc1OC,inactive
10,CN1COCN(Cc2cnc(Cl)s2)C1=N[N+](=O)[O-],inactive
11,COP(=O)(OC)OC(Br)C(Cl)(Cl)Br (stereo not given),inactive
12,CN(C)C(=O)Nc1cccc(C(F)(F)F)c1,inactive
13,CNC(=O)ON=C(SC)C(=O)N(C)C,inactive
14,CCOC(=O)CC(SP(=O)(OC)OC)C(=O)OCC (stereo not given),inactive
15,CCCCN(CC)c1c([N+](=O)[O-])cc(C(F)(F)F)cc1[N+](=O)[O-],inactive
16,Cc1nn(-c2cc(NS(C)(=O)=O)c(Cl)cc2Cl)c(=O)n1C(F)F,inactive
17,CC(C)N(C(=O)SCC(Cl)=C(Cl)Cl)C(C)C,inactive
18,CCOP(=S)(OCC)Oc1ccc([N+](=O)[O-])cc1,inactive
19,O=c1ccc(=O)[nH][nH]1,inactive
20,CSc1nc(NC(C)C)nc(NC(C)C)n1,inactive

row,Structure (SMILES),outcome
1,CNC(=O)ON=C(C)SC,inactive
2,CC1(C(=O)Nc2ccc(O)c(Cl)c2Cl)CCCCC1,inactive
3,CON=C(C(=O)OC)c1ccccc1CON=C(C)c1cccc(C(F)(F)F)c1,inactive
4,CC[C@H](C)[C@H]1O[C@]2(C=C[C@@H]1C)C[C@@H]1C[C@@H](C/C=C(\C)[C@@H](O[C@H]3C[C@H](OC)[C@@H](O[C@H]4C[C@H](OC)[C@@H](NC)[C@H](C)O4)[C@H](C)O3)[C@@H](C)/C=C/C=C3\CO[C@@H]4[C@H](O)C(C)=C[C@@H](C(=O)O1)[C@]34O)O2,inactive
5,CCOP(=S)(OCC)OC(Cl)C(Cl)(Cl)Cl (stereo not given),inactive
6,CCNc1nc(Cl)nc(NC(C)(C)C#N)n1,inactive
7,CCCSP(=O)(OCC)Oc1ccc(Br)cc1Cl (stereo not given),inactive
8,S=C1NCCN1,inactive
9,COP(=O)(OC)C(O)C(Cl)(Cl)Cl (stereo not given),inactive
10,CNc1cnn(-c2cccc(C(F)(F)F)c2)c(=O)c1Cl,inactive
11,CC(C1CC1)C(O)(Cn1cncn1)c1ccc(Cl)cc1 (stereo not given),inactive
12,CN(C)[C@@H]1C(=O)C(C(N)=O)=C(O)[C@@]2(O)C(=O)C3=C(O)c4c(O)cccc4[C@@](C)(O)[C@H]3[C@H](O)[C@@H]12,inactive
13,CCOP(=O)(SC(C)CC)N1CCSC1=O (stereo not given),inactive
14,CCOP(=O)(OCC)Oc1cc(C)nc(C(C)C)n1,inactive
15,CCOP(=S)(OCC)Oc1ccc2c(C)c(Cl)c(=O)oc2c1,inactive
16,CCCSP(=O)(OCC)SCCC,inactive
17,COc1cc(OC)nc(Sc2cccc(Cl)c2C(=O)O)n1,inactive
18,CCCCSP(=O)(SCCCC)SCCCC,inactive
19,Nc1nc(N)nc(NC2CC2)n1,inactive
20,CCc1cnc(C2=NC(C)(C(C)C)C(=O)N2)c(C(=O)O)c1 (stereo not given),inactive
